# Measurements taken from paper PMC3218832.
# Biological target: RELA (p65) subunit of heterodimer;p52 subunit (Homo sapiens;Homo sapiens, UniProt Q04206;Q00653 1-307;4-332)
# Experiment: protein binding microarray; high values mean tight binding
# Conditions: dsDNA, one strand shown
row,Sequence,binding signal [z-score]
1,CAATGTGTCCT,-0.828
2,CAGTTCTCCCT,0.551
3,AAGGTACTCCC,0.386
4,CAAGTTGTCCC,0.267
5,GGAGGTATCCC,-0.401
6,AAGGGAATCCC,1.75
7,CAATGTTCCCT,-0.0733
8,AAATTACTCCC,-0.25
9,GAATTCGCCCT,-0.517
10,CAGAGACCCCC,0.302
11,CGGTGAGCCCC,0.0767
12,CGAGATACCCC,0.228
13,CAGGGGATCCC,1.49
14,CGGGAGATCCT,0.0606
15,GGAAATGTCCC,1.05
16,GAGAGTATCCC,-0.673
17,CAAAGGCCCCC,0.0834
18,AGAGGTTCCCC,1.33
19,CGAAAAATCCT,-0.435
20,CGGGTAGTCCC,1.23

row,Sequence,binding signal [z-score]
1,GAGAGCCCCCC,0.722
2,GAAGGCGTCCC,-0.134
3,CGATAGCTCCT,-1.04
4,AGAATGTTCCT,-0.735
5,AGAATCCCCCC,2.29
6,AGAAACGTCCT,-0.794
7,GAAGTAATCCT,-0.977
8,AGGGACGTCCT,0.923
9,CGAATACCCCT,1.12
10,CAGAGCACCCT,-0.75
11,AAAGACTCCCT,0.161
12,GAGATATCCCC,1.3
13,AAAGTGATCCT,-1.06
14,AAGAGGTTCCT,-0.822
15,AGGTAATTCCT,0.62
16,CAGGGATCCCC,1.23
17,CGGTGTACCCT,-0.282
18,AAGATGCCCCC,0.788
19,AAAATAACCCC,1.24

# Biological target: RELB subunit;p50 subunit (Homo sapiens;Homo sapiens, UniProt Q01201;P19838 120-401;7-356)
# Experiment: as above
# Conditions: dsDNA, one strand shown
row,Sequence,binding signal [z-score]
1,CAATGTGTCCT,-0.731
2,CAGTTCTCCCT,1.22
3,AAGGTACTCCC,0.54
4,CAAGTTGTCCC,0.826
5,GGAGGTATCCC,-0.488
6,AAGGGAATCCC,1.21
7,CAATGTTCCCT,0.0726
8,AAATTACTCCC,0.146
9,GAATTCGCCCT,-0.698
10,CAGAGACCCCC,0.373
11,CGGTGAGCCCC,-0.0666
12,CGAGATACCCC,0.539
13,CAGGGGATCCC,1.12
14,CGGGAGATCCT,0.132
15,GGAAATGTCCC,0.938
16,GAGAGTATCCC,-0.546
17,CAAAGGCCCCC,0.123
18,AGAGGTTCCCC,1.41
19,CGAAAAATCCT,-0.775
20,CGGGTAGTCCC,0.735

row,Sequence,binding signal [z-score]
1,GAGAGCCCCCC,0.759
2,GAAGGCGTCCC,0.147
3,CGATAGCTCCT,-1.34
4,AGAATGTTCCT,-0.963
5,AGAATCCCCCC,2.64
6,AGAAACGTCCT,-0.947
7,GAAGTAATCCT,-1.16
8,AGGGACGTCCT,0.448
9,CGAATACCCCT,1.03
10,CAGAGCACCCT,-0.474
11,AAAGACTCCCT,0.395
12,GAGATATCCCC,1.08
13,AAAGTGATCCT,-1.27
14,AAGAGGTTCCT,-0.701
15,AGGTAATTCCT,0.351
16,CAGGGATCCCC,1.11
17,CGGTGTACCCT,-0.0463
18,AAGATGCCCCC,0.97
19,AAAATAACCCC,0.895
